B-score data for 99 molecules are collected here from PubChem BioAssay AID488975 (Johns Hopkins Ion Channel Center, 2010).

SMILES strings stand for the structures. About 2,600 (0.84%) of roughly 310,000 compounds were called active.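 The calls were made as follows: active = B-score over 3 SD under the library average, and starting fluorescence ratio not unusually high; inactive = the rest.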 Only a selection was taken, and actives are over-represented in it overall.

The target of the test is High affinity choline transporter 1 (Homo sapiens) (UniProt Q9GZV3). The test is described as follows: inhibitors of human choline transporter CHT (AID 488975).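 As to B-score: choline stimulus applied at its EC90 after an EC20 pre-addition; B-score computed on integrated fluorescence ratio after choline addition.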 To be noted: CHT-expressing cells, membrane potential dye, choline response, at 10 µM; active compounds read low.
High affinity choline transporter 1 (Homo sapiens), sequence (Q9GZV3 whole entry, looked up): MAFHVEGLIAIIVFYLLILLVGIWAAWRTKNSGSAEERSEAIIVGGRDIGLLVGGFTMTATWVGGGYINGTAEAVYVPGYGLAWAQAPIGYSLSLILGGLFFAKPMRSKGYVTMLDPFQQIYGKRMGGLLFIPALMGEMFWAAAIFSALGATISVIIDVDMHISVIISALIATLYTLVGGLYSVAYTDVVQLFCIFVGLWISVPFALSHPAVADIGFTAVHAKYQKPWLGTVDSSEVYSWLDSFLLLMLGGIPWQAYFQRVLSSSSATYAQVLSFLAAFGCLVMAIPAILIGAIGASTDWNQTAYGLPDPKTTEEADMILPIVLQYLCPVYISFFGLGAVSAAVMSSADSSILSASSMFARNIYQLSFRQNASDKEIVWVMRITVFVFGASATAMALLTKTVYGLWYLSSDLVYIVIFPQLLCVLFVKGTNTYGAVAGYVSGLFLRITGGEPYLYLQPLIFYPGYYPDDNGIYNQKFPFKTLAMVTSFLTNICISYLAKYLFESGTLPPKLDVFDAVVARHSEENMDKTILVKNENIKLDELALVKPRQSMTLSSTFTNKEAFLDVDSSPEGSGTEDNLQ
Take `Fc1ccccc1COc1cccc2cccnc12`: the B-score entry is “inactive”. As for `CCC1CCCCN1CCCNC(=O)Cn1nc(-c2ccccc2)ccc1=O` (centres undefined), the B-score result is “inactive”. Next, `COc1ccc(-c2ccc3nnc(SCC(=O)Nc4ccc(NC(C)=O)cc4)n3n2)cc1`: “inactive”; `CCOC(=O)c1c(C)oc2cc(Sc3ccccc3)c(O)c(O)c12`: “inactive”. Consider `COc1cccc(CNC(=O)C(=O)NCCC2CCCCN2S(=O)(=O)c2ccc(C)cc2)c1` (centres undefined), for which the B-score entry was “inactive”. With `COc1ccc(C(=O)NCC(c2ccco2)N2CCc3ccccc32)cc1OC` (centres undefined) the entry was “inactive”; with `CCCCCCCN=C(C)c1ccccc1O`, “inactive”; with `O=C(NCCCn1ccnc1)Nc1ccc(Cl)cc1Cl`, “inactive”.

With `Cc1ccc(NNC(=O)c2cccs2)cc1Cl`, the B-score is -4.98 (active).

For the molecule `Cc1c(NC(=O)C(C)OC(=O)c2c3c(nc4ccccc24)CCC(C)C3)c(=O)n(-c2ccccc2)n1C` (centres undefined), the B-score entry is “inactive”. Consider `N#CCN(C(=O)COC(=O)C1CC2CCCC(C1)C2=O)c1ccccc1` (centres undefined), for which the B-score result is “inactive”. Regarding `CCOCCCN(C)C1CCN(C(=O)c2oc3ccccc3c2NC(=O)Cc2cccc([N+](=O)[O-])c2)CC1`, the B-score entry was “inactive”.

Consider `COc1cccc(-c2nn(-c3ccccc3)cc2/C=C(\C#N)C(=O)NCCCn2ccnc2)c1`, for which the B-score is -6.63 (active). As for `Cc1ccc(C(=O)CSc2ccccc2C(=O)O)cc1`, the B-score result was “inactive”. Next, `O=C(CCNC(=O)c1ccc(Br)cc1)NCCCc1ccccc1`: “inactive”.

Consider `Cc1ccc2nc(Nc3ccccc3O)nc(-c3ccccc3)c2c1`, for which the B-score entry was “inactive”. With `CCc1ccc2c(c1)C(c1ccc([N+](=O)[O-])cc1)=NNC(c1ccccc1)=N2` the entry was “inactive”; with `COc1ccc(C2=NN(C(=O)CSc3nc(=O)n4ccc(C)cc4n3)C(c3ccc(C)cc3)C2)cc1` (centres undefined), “inactive”; with `Cc1cc(/C=C2/C(=N)N3C(=NC2=O)SN=C3S(C)(=O)=O)c(C)n1-c1ccccc1`, “inactive”. In the case of `Cn1cc([N+](=O)[O-])c(C(=O)Nc2cnn(Cc3ccc(F)cc3)c2)n1`, the B-score result is “inactive”. `CC(=O)OCCOCn1cnn2c(=O)c(Br)c(C)nc12`: the B-score is -5.09 (active).

Consider `CC(=O)NCC(O)c1ccc([N+](=O)[O-])cc1` (centres undefined), for which the B-score result was “inactive”. As to `CCCCn1c(SCC(=O)NCC2CCCO2)nc2ccc(N3CCOCC3)cc2c1=O` (centres undefined), the B-score was -5.48 (active). With `CC1CCCC(NC(=O)c2cccc(N3CCCC3=O)c2)C1C` (centres undefined) the figure was -5.25 (active). `CCN(Cc1ccccc1)S(=O)(=O)c1cc(C(=O)O)ccc1OC`: the B-score was -5.82 (active).

Take `CCN1C(=O)[C@@H]2[C@@H](c3ccc(-c4ccccc4)cc3)N3CCCC[C@@]3(C(=O)OC)[C@@H]2C1=O`: the B-score entry is “inactive”. As for `COc1ccc(C(=O)N(Cc2ccccc2)c2ccc(C)cc2)cc1S(=O)(=O)N1CCOCC1`, the B-score entry was “inactive”. For the molecule `CCOC(=O)c1c(C)nc2c(c1C)c(=O)oc1ccccc12`, the B-score result was “inactive”. With `CC(C)n1c(=S)[nH]c2cc(C(F)(F)F)ccc21` the figure was -8.94 (active); with `O=C1N[C@@H](Cc2ccccc2)C(=O)N2[C@H]1C[C@]1(Br)c3ccccc3N(S(=O)(=O)c3ccccc3)[C@H]21`, “inactive”. With `CCN(CC(=O)NCc1ccc(Cl)cc1)C(=O)CSc1ccccc1` the figure was -5.83 (active); with `Cc1ccc(S(=O)(=O)N2[C@@H](c3cccc(Cl)c3)C(C(=O)O)=CC[C@H]2c2ccc(Cl)c(Cl)c2)cc1`, “inactive”; with `C/C(CCc1ccccc1)=N\NC(=O)c1ccc(CN2CCOCC2)cc1`, “inactive”. Take `COc1ccc(-c2nn(-c3ccccc3)cc2/C=C\C(=O)N2CCOCC2)cc1[N+](=O)[O-]`: the B-score entry is “inactive”. Take `O=C(COc1ccc(Cl)cc1)N1CCN(c2cccc(C(F)(F)F)c2)CC1`: the B-score entry was “inactive”. With `CC(Oc1ccc(Br)cc1)C(=O)NCC(c1ccco1)N1CCCCC1` (centres undefined) the entry was “inactive”; with `COc1ccc(C(=O)Nc2ccc(CN3CCOCC3)cc2)cc1`, “inactive”; with `COc1ccc(-n2nnnc2CNC(=O)c2ccc3ccccc3c2)cc1`, -5.47 (active). Next, `COCCn1c(CN(Cc2ccccc2)Cc2ccccc2)nc2c1c(=O)n(C)c(=O)n2C`: “inactive”. With `CC1CCN(c2ccc(C(=O)Nc3nnc(C4CC4)s3)cc2[N+](=O)[O-])CC1` the entry was “inactive”; with `NC(=O)c1ccsc1NC(=O)COC(=O)Cc1n[nH]c(=O)c2ccccc12`, “inactive”; with `Oc1c(Cl)cc(Cl)c(Cl)c1Cc1c(O)c(Cl)cc(Cl)c1Cl`, -6.87 (active). `O=C(NCCC1CCCCN1S(=O)(=O)c1ccc(Cl)cc1)C(=O)NCc1ccco1` (centres undefined): the B-score result is “inactive”. Next, `Cc1cccc(-n2ncc(Cl)c(Cl)c2=O)c1`: -6.46 (active); `CCOc1cc(N2CCOCC2)c(OCC)cc1NC(=O)COc1cccc(Cl)c1`: “inactive”; `Cc1cccc(N(Cc2ccccc2)C(=O)c2cc(S(=O)(=O)N3CCOCC3)ccc2F)c1`: “inactive”. Regarding `O=S(=O)(Nc1ccccn1)c1cccc(S(=O)(=O)c2ccc(Cl)cc2)c1`, the B-score result was “inactive”.

As to `CN(C(=O)c1cc2c(=O)n3ccccc3nc2s1)C1CCCCC1`, the B-score entry was “inactive”. With `CCN(CC(=O)Nc1cc(Cl)ccc1C)C(=O)CSCc1ccc(C)cc1` the entry was “inactive”; with `CCc1ccc2c(c1)C1(NN=C(c3ccccc3)S1)C(=O)N2` (centres undefined), -6.53 (active); with `CN1CCN(NC(=O)c2ccc(S(=O)(=O)N3CCCCCC3)cc2)CC1`, “inactive”. For `COc1cc(C(=O)NCC(=O)NCCSc2ccc(Br)cc2)cc(OC)c1OC`, the B-score entry was “inactive”. Next, `CCOC(=O)N1CCN(C(=O)C2CCN(c3ncnc4c3sc3cccc(F)c34)CC2)CC1`: -5.37 (active); `O=C(Nc1ncccc1O)c1ccc(C(=O)c2ccccc2)cc1`: “inactive”. With `N=c1oc2ccccc2cc1C(=O)NCc1ccccc1`, the B-score entry is “inactive”. With `O=C(c1ccc(F)cc1)N1CCC(C(=O)N2CCN(S(=O)(=O)c3ccccc3Br)CC2)CC1` the entry was “inactive”; with `Nc1cc(N2CCCCCC2)c2nonc2c1[N+](=O)[O-]`, -7.12 (active); with `COc1ccc(Cl)cc1NC(=O)CN(C)C(=O)c1cc(-c2cccs2)nn1-c1ccccc1`, “inactive”. With `Cc1csc(=O)n1CC(=O)OCC(=O)N(CC(C)C)c1c(N)n(Cc2ccccc2)c(=O)[nH]c1=O` the entry was “inactive”; with `CC1CCN(C(=O)CN(c2ccc(Oc3ccccc3)cc2)S(C)(=O)=O)CC1`, -5.53 (active). With `CC12CCC(=O)N1C(C(=O)Nc1ccc(F)c(F)c1F)CS2` (centres undefined) the entry was “inactive”.

Take `O=C(Nc1ccc(F)c([N+](=O)[O-])c1)C1CCCO1` (centres undefined): the B-score entry is “inactive”. Turning to `CCCn1c2ccccc2c2cnn(CC(=O)NCCCN3CCCCC3CC)c(=O)c21` (centres undefined), the B-score was -7.41 (active). With `Cc1ccc(NS(=O)(=O)c2ccc(F)cc2)nc1` the entry was “inactive”; with `CCOC(=O)c1ccc(NC(=O)c2cccnc2)cc1`, “inactive”.

Regarding `COc1ccc(N2CCN(C(=O)COC(=O)c3cccc(S(=O)(=O)Nc4ccccc4OC)c3)CC2)cc1`, the B-score entry is “inactive”. Next, `Cc1c(C(=O)OC(C)C)sc(NC(=O)c2cccnc2)c1C#N`: -5.25 (active); `O=C1[C@H]2[C@@H](c3ccc(Cl)cc3)N3C(=O)N(c4cccc(F)c4)C(=O)[C@@]3(Cc3ccccc3)[C@H]2C(=O)N1C1CCCCC1`: “inactive”; `CCNC(=O)CC1C(=O)N(c2ccc(F)cc2)C(=O)N1Cc1cccs1` (centres undefined): “inactive”.

On to `CN(C(=O)CN1C(=O)/C(=C/c2ccc(Cl)cc2)SC1=S)C1CCS(=O)(=O)C1` (centres undefined), for which the B-score result is “inactive”. With `Cc1[nH]c2ccccc2c1C(=O)CN1CCCC(C)C1` (centres undefined) the figure was -6.04 (active); with `CCC(C(=O)N1CCOCC1)n1c(C(=O)OC)cc2occc21` (centres undefined), -6.51 (active); with `S=C(Nc1cccc(Cl)c1)Nc1ccc2c(c1)OCCO2`, “inactive”. Next, `CC(C)n1c(=O)[nH]c2cc(C(=O)Nc3ccccc3)ccc21`: “inactive”.

For `O=C(NCCCc1ccccc1)C(=O)c1c[nH]c2ccccc12`, the B-score result was “inactive”.

For the molecule `COc1ccccc1CCNC(=O)C(=O)NCCC1CCCCN1S(=O)(=O)c1cccs1` (centres undefined), the B-score entry was “inactive”. With `CCN(CC(=O)Nc1cccc(S(=O)(=O)N2CCCCC2)c1)Cc1ccccc1` the entry was “inactive”; with `C/C(=N\NC(N)=S)c1cccnc1`, -9.98 (active). On to `O=[N+]([O-])c1ccccc1Nc1ccc(O)cc1`, for which the B-score was -5.48 (active). Consider `COc1ccc(NC(=O)c2ccccc2[N+](=O)[O-])cc1OC`, for which the B-score entry was “inactive”. For `CC1CC(C)CN(S(=O)(=O)c2ccc(C(=O)NN3CCOCC3)cc2)C1` (centres undefined), the B-score entry is “inactive”.

Take `O=C(CN1CCOCC1)Nc1cccc([N+](=O)[O-])c1`: the B-score entry is “inactive”. With `Cc1ccc(Cl)c(OCC(=O)N(C)CC(=O)Nc2ccc(N3CCOCC3)cc2)c1` the entry was “inactive”; with `CCOC(=O)N1CCN(C(=O)c2ccc(S(=O)(=O)Nc3cccc(C(F)(F)F)c3)cc2)CC1`, “inactive”; with `COc1ccc(N2CCN(S(=O)(=O)c3cc4c5c(c3)C(C)C(=O)N5CCC4)CC2)cc1` (centres undefined), “inactive”.

Consider `CC1CN(C(=O)c2cc(COc3c(F)cccc3F)on2)CCN1C` (centres undefined), for which the B-score result is “inactive”.

Turning to `COc1ccc(/C=N/NC(=O)c2cc(-c3cccc(C)c3)nc3ccccc23)cc1O`, the B-score result was “inactive”. With `C/C(=N\OCC(=O)O)c1ccc(Cl)cc1`, the B-score entry was “inactive”.

In the case of `COc1ccc(CC2c3cc(OC)c(OC)cc3CC[N+]2(C)CCC(=O)OCCCCCOC(=O)CC[N+]2(C)CCc3cc(OC)c(OC)cc3C2Cc2ccc(OC)c(OC)c2)cc1OC` (centres undefined), the B-score result was “inactive”. In the case of `Oc1ccccc1N1CCN(c2ncnc3sc(-c4ccccc4)cc23)CC1`, the B-score entry is “inactive”. Regarding `O=C(NC1CCCCC1)c1ccc2c(=O)n(CC3CCCO3)c(=O)[nH]c2c1` (centres undefined), the B-score result was “inactive”. With `Nc1nonc1-n1nnc(C(=O)N/N=C/c2ccccc2O)c1CN1CCCC1` the entry was “inactive”; with `O=S(=O)(Cc1cc(Sc2ccccc2)nc(-c2ccccc2)n1)c1ccccc1`, “inactive”.

`C/C(=N\NC(=O)c1cccc(N2CCCC2=O)c1)c1ccc(N)cc1`: the B-score entry was “inactive”. Next, `CCOc1ccc(CC(=O)Nc2ccc(S(=O)(=O)Nc3cc(C)on3)cc2)cc1OCC`: “inactive”; `CC(C)n1cnc2c(Nc3cccc(Cl)c3)nc(N(CCO)CCCO)nc21`: -7.57 (active). With `O=C(Nc1ncccc1O)c1ccc(S(=O)(=O)N2CCCCCC2)cc1`, the B-score result was “inactive”. With `CN(c1ccccc1)S(=O)(=O)c1ccc(Cl)c(C(=O)OCC(=O)NCc2ccco2)c1` the entry was “inactive”.

As for `COc1ccc(/C=C2\SC(=O)N(CCC(=O)NC3CCS(=O)(=O)C3)C2=O)cc1` (centres undefined), the B-score entry is “inactive”.
